PKD1 inh: blocks activity of human protein kinase D1; Q15139; PKD1 kinase fluorescence polarization assay; inhibition, % (test concentration not listed); actives 0.056% (n = 200,000); AID 797
VLA-4 inh: inhibition in a human VLA-4 binding assay; P13612; VLA-4 expressing cells, ligand binding flow cytometry; inhibition, % (about 7 µM as worked out from the volumes in the protocol); actives 0.2% (n = 330,000); AID 2557
GRK2 aptamer HTS: inhibitors of human GRK2 displacing RNA aptamer. P25098. actives 0.59% (n = 330,000). AID 488847. inhibition of aptamer binding, % at 10 µM. bead flow cytometry, FAM-aptamer displacement from GRK2;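 active means inhibition of aptamer binding above 40%, roughly 3 SD of noise, on plates passing a quality check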;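 further: median bead fluorescence of bound FAM aptamer so fluorescent compounds give negative values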
DSG3 Ab inh: blocks pemphigus antibody binding to human desmoglein-3. DSG3-coupled beads, scFv-anti-DSG3-GFP binding, flow cytometry; stronger effect = lower value. binding (percent of control), % at 10 µM. actives 0.48% (n = 310,000). AID 588358;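 active means binding more than 3 SD below its plate's average and above zero; inconclusive means below that plate limit but binding exactly zero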;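 further: hits lower antibody fragment binding to DSG3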
HDAC3 inh: human HDAC3 inhibition | actives 0.15% (n = 320,000) | AID 2718 | O15379 | recombinant HDAC3, fluorogenic peptide/trypsin coupled, fluorescence | inhibition, % at 8.3 µM; in the data active means inhibition above about 26%, passing the limit was not always enough; inconclusive means no clear call, values can overlap the other calls
LANA-H2A inh: blocks KSHV LANA binding to histone H2A/H2B. Q9QR71. cell-free LANA-H2A/H2B peptide, fluorescence polarization. inhibition, % (concentration not given with the values). actives 0.6% (n = 320,000); in the data active means inhibition mostly above about 10%, no sharp cut-off; inactive means mostly below about 6.7%
Target sequence (Q9QR71 whole entry, looked up): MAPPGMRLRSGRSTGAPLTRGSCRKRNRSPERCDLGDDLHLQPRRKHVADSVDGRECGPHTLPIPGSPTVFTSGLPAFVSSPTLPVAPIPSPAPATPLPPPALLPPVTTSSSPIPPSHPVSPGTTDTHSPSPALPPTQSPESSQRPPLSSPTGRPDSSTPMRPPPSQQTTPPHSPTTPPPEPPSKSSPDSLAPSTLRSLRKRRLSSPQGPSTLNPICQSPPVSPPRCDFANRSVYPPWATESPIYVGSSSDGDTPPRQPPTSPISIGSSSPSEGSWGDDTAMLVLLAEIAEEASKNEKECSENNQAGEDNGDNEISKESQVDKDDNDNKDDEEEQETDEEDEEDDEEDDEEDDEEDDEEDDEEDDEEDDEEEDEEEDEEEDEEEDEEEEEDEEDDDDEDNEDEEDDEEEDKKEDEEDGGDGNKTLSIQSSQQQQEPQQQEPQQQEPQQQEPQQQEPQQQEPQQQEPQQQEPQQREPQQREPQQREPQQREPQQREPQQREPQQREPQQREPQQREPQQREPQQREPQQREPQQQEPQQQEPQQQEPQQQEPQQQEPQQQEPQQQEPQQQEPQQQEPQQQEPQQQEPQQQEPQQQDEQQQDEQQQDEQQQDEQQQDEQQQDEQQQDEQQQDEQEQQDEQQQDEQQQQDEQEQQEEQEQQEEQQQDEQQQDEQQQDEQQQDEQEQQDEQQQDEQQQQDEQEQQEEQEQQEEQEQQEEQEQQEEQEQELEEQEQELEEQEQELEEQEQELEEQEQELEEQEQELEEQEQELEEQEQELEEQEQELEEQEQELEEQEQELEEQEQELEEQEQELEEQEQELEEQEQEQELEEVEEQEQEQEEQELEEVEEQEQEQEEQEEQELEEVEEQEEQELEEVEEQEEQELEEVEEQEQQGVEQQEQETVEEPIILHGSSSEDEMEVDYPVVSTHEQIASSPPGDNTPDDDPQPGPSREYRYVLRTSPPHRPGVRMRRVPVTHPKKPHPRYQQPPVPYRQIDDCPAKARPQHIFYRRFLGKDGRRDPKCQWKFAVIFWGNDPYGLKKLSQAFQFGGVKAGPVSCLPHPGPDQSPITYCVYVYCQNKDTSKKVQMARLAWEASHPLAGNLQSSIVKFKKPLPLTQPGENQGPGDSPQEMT
PKD FP artifact: interferes with fluorescence polarization in PKD inhibitor counter-screen; shares compounds with PKD1 inh; inhibition, % at 10 µM; 85 tested, under 10 active; PKD1 FP assay interference counter-screen; call rule not given here
VLA-4 mod pick: confirmation of allosteric modulators of human VLA-4 integrin; shares compounds with VLA-4 inh; U937 cells, HUTS-21 LIBS mAb binding, flow cytometry; LDV ligand present at threefold Kd; inhibition, % at 6.7 µM; actives 2% (n = 1,300); in the data active means inhibition above about 40%;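 further: 0% = ligand without compound and 100% = no ligand background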
* marks the source's active call; other numbers are inactive results; u = inconclusive; x = no result given. Compounds with a hit are over-represented: about 1.8% of the library has one in this group of screens. Unless noted, no stated cut-off is given here; in the data, active means inhibition above about 50%; inactive means the rest.

SMILES | PKD1 inh | VLA-4 inh | GRK2 aptamer HTS | DSG3 Ab inh | HDAC3 inh | LANA-H2A inh | VLA-4 mod pick | others
COc1ccc(N2CCN(C(=O)NCc3ccc(OC)c(OC)c3)CC2)cc1 | x | 7 | 0 | x | -3 | 3 | x
Cc1ccc(-c2cc(C(=O)Nc3c(C)n(C)n(-c4ccccc4)c3=O)[nH]n2)c(O)c1 | -12 | 10 | 1 | -21* | 12 | 1 | 6
Cc1cc(C)c(C)c(S(=O)(=O)N2CCN(c3ccc(O)cc3)CC2)c1C | 8 | -176 | 0 | 98 | -4 | 1 | x
O=C(NCCCn1ccnc1)c1ccc(-c2ccccc2)cc1 | x | 45 | 0 | 105 | 4 | -4 | 0
Cc1ccc(NC(=O)Cn2c(=O)c3cccn3c3ccccc32)cc1 | x | -5 | 1 | x | -1 | 4 | x
COc1ccccc1CNC(=O)CN(C)S(=O)(=O)c1ccc(F)cc1 | x | -6 | 1 | 110 | -4 | 2 | -4
CCN(CC)c1ccc(C2CC(=O)Nc3cc(OC)c(OC)cc32)cc1 (stereo unspecified) | 1 | 3 | 4 | x | 8 | 4 | 3
COc1ccccc1CNC(=O)C(C)NS(=O)(=O)c1ccccc1 (stereo unspecified) | -7 | 7 | 0 | 100 | 1 | 1 | -7
CCC(=O)c1cn(CC(=O)Nc2c(C)cccc2C)c2ccccc12 | x | 14 | 0 | 103 | -6 | 3 | 7
O=[N+]([O-])c1cccc(/C=N/Nc2nccnc2Cl)c1 | 3 | -2 | 0 | 93 | 2 | 54* | x
CC(=O)Nc1ccc(/C=C(\C#N)C(N)=O)cc1 | x | -1 | 1 | 99 | 2 | 0 | 0
CCOC(=O)[C@@H]1[C@H]2COc3ccccc3[C@@H]2N2C(=O)N(c3ccc(F)cc3)C(=O)[C@]12C | x | 2 | 0 | 100 | 1 | -6 | x
Cc1ccc(CNC(=O)Cc2ccc(-n3cccc3)cc2)cc1 | -5 | 18 | 1 | 102 | 2 | 1 | x
Cc1cc(N=CC2=C(O)CC(C)(C)CC2=O)no1 | 60* | 5 | 2 | 107 | -4 | -1 | x | PKD FP artifact=-4
Cc1cccc(C)c1N(CC(=O)NC1CCCCC1)C(=O)c1csnn1 | x | 5 | 0 | 117 | -6 | 2 | x
S=C1NCCOCCOCCOCCNC(=S)N2CCOCCOCCN1CCOCCOCC2 | -3 | -3 | 1 | 99 | u | 2 | x
Cc1cccc(NC(=O)c2nc[nH]c2C(=O)N(C)Cc2ccccc2)c1 | x | 16 | 0 | 98 | 3 | -2 | x
CCc1c(C)nc2ncnn2c1N1CCC(C(=O)NCc2cccs2)CC1 | -3 | -1 | 1 | 102 | 0 | -2 | x
CCC(C(=O)OCC(=O)Nc1c(C)n(C)n(-c2ccccc2)c1=O)c1ccccc1 (stereo unspecified) | 0 | 36 | 2 | 125 | 0 | 1 | -2
COCC(C)n1c(C)cc(C(=O)COC(=O)c2nc3nc(C)cc(C)n3n2)c1C (stereo unspecified) | 98* | 8 | 0 | 104 | -1 | -3 | x | PKD FP artifact=-6
O=C1NN(c2ccccc2)C(=O)/C1=C/c1cccs1 | -4 | 41 | 2 | x | 5 | -1 | -5
COc1cc(-c2cc(C(=O)N3CCN(c4ccccn4)CC3)c3ccccc3n2)cc(OC)c1OC | -2 | -6 | 0 | 105 | u | -3 | -6
CC(NC(=O)c1ccccc1F)c1nnc(SCC(=O)Nc2nccs2)n1C (stereo unspecified) | x | -1 | 0 | 109 | 6 | -11 | 3
Cc1c(NC(=O)c2c(F)cccc2F)c(=O)n(-c2ccccc2)n1C | 9 | 2 | 0 | 98 | 5 | 3 | x
C=CCNC(=O)c1ccccc1NC(=O)COc1ccc(OC)cc1 | 2 | 7 | 36 | 96 | -5 | 0 | 2
SMILES | PKD1 inh | VLA-4 inh | GRK2 aptamer HTS | DSG3 Ab inh | HDAC3 inh | LANA-H2A inh | VLA-4 mod pick | others
CCOc1ccccc1NC(=O)CN(c1ccc(Cl)cc1)S(C)(=O)=O | x | 5 | 1 | 117 | 2 | 3 | x
Cc1ccc(-c2nnc(Nc3ccc(O)cc3)c3ccccc23)cc1S(=O)(=O)NCCO | x | 0 | 3 | 107 | 0 | 1 | x
Cn1c(=O)[nH]c(=O)c2c1nc(NC1CCCCC1)n2CC(=O)NC1CCCCC1 | 101* | x | x | x | x | x | x | PKD FP artifact=-24
CCN1/C(=C/C(C)=O)Sc2ccc(OC)cc21 | 78* | 0 | 1 | x | 8 | 1 | x | PKD FP artifact=-14
CCOc1cc(NC(=O)c2cccs2)c(OCC)cc1NC(=O)CCC(=O)NCC1CCCO1 (stereo unspecified) | -8 | -1 | 0 | 99 | 3 | 4 | x
C=CCn1c(SC(C)C(=O)NCc2ccc3c(c2)OCO3)nnc1C1CCCCC1 (stereo unspecified) | 97* | 17 | 1 | 96 | -10 | -5 | x | PKD FP artifact=-5
Cc1ccc(S(=O)(=O)NCCCCCC(=O)NC(C)(C)CO)cc1 | 1 | 23 | 1 | 110 | 10 | 0 | x
CC(C)C(NC(=O)Cc1ccccc1)C(=O)N1CCN(c2cccc(Cl)c2)CC1 (stereo unspecified) | x | -5 | 2 | 101 | 4 | -7 | x
COC1=CC(=O)C[C@@H](C)[C@]12Oc1c(Cl)c(OC)cc(OC)c1C2=O | x | 54* | 4 | 94 | -9 | -6 | 7
Cc1ccc(NC(=O)C2CCN(C(=O)c3ccccc3C)CC2)nc1 | x | 2 | 1 | 115 | 2 | 0 | 8
Nc1ccn([C@@H]2O[C@H](CO)[C@@H](O)[C@@H]2O)c(=O)n1 | 13 | 53* | 2 | 99 | 1 | -6 | 8
COc1ccc(NC(=O)c2cccc(N3C(=O)C4C5C=CC(C5)C4C3=O)c2)cc1Cl (stereo unspecified) | x | 14 | 2 | 96 | 1 | 4 | x
CCOC(=O)CNS(=O)(=O)c1cc(-c2nnc(Nc3ccc4c(c3)OCO4)c3ccccc23)ccc1C | -9 | 61* | 3 | 104 | 1 | 3 | 23
C=CCn1c(SCC(=O)OCc2ccccc2)nc2c1c(=O)n(C)c(=O)n2C | -7 | 12 | 1 | 104 | 2 | -1 | x
CN1C(=O)C(C)(C)c2cc(S(=O)(=O)NCc3ccc(Cl)cc3)ccc21 | x | 0 | 0 | 108 | -5 | 8 | 0
COCC(=O)NCc1ccc2c(c1)OCO2 | -7 | 53* | 1 | 98 | 0 | -1 | -8
CNC(=S)N/N=C(\C)c1ccc(C)c(C)c1 | -10 | 4 | 2 | 101 | 3 | 4 | x
O=C(Nc1cccc(Cl)c1)Nc1cccc(C(=O)O)c1 | x | 0 | 6 | 90 | -8 | -3 | 5
CCn1c(N2CCN(C(=S)NCC(C)C)CC2)nc2ccccc21 | -7 | 5 | 4 | 99 | -17 | 0 | x

Screens: PubChem, several laboratories
